Reference: PubChem BioAssay (EPA / NIEHS)
Several values for one entry are separate records, joined by “and”; a condition that tells them apart may be missing. Equal entries are not always repeated. More than one record can exist for a structure, and the calls need not agree. Activity calls are given as the source filed them. Rule for the calls: active = hit-call score of the fitted dose curve at least 0.9, where 1 is the maximum; inactive = score below 0.9.

What was measured:
[1] = read-out: Thrombomodulin, THBD (gene 7056); test: BSK_CASM3C_Thrombomodulin: BioMAP Diversity Plus: CASM3C Assay for Thrombomodulin Biomarker Activity (AID 2283051); conditions: primary human coronary artery smooth muscle cells; actives raise or lower the signal;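 note: thrombomodulin protein level measured by ELISA 24 h after dosing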
[2] = read-out: Tissue Factor, F3 (gene 2152); test: BSK_CASM3C_TissueFactor: BioMAP Diversity Plus: CASM3C Assay for Tissue Factor Biomarker Activity (AID 2283052); conditions: primary human coronary artery smooth muscle cells; actives raise or lower the signal;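 note: cell surface tissue factor protein level read by ELISA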
[3] = read-out: Interferon-gamma inducible Protein 10 (IP10), CXCL10 (gene 3627); test: BSK_hDFCGF_IP10: BioMAP Diversity Plus: hDFCGF Assay for Interferon-gamma inducible Protein 10 (IP10) Biomarker Activity (AID 2283053); conditions: primary human foreskin fibroblasts; actives raise or lower the signal
How it was run: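 ELISA read-out of IP-10 (CXCL10) from primary human skin fibroblasts, 24 h after compound addition. Gain or loss of signal versus DMSO baseline, bidirectional curve fitting.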

[4] = read-out: Urokinase-type plasminogen activator receptor (uPAR), PLAUR (gene 5329); test: BSK_CASM3C_uPAR: BioMAP Diversity Plus: CASM3C Assay for Urokinase-type plasminogen activator receptor (uPAR) Biomarker Activity (AID 2283054); conditions: primary human coronary artery smooth muscle cells; actives raise or lower the signal;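 note: cell-surface uPAR protein level quantified by ELISA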
[5] = read-out: Vascular cell adhesion molecule 1 (VCAM1), VCAM1 (gene 7412); test: BSK_CASM3C_VCAM1: BioMAP Diversity Plus: CASM3C Assay for Vascular cell adhesion molecule 1 (VCAM1) Biomarker Activity (AID 2283055); conditions: primary human coronary artery smooth muscle cells; actives raise or lower the signal;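 note: VCAM-1 protein level quantified by ELISA on the cells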
[6] = read-out: Collagen III, COL3A1 (gene 1281); test: BSK_hDFCGF_CollagenIII: BioMAP Diversity Plus: hDFCGF Assay for Collagen III Biomarker Activity (AID 2283056); conditions: primary human foreskin fibroblasts; actives raise or lower the signal
How it was run: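 Cells: human foreskin fibroblasts, primary. Dosing followed by 24 h incubation, then ELISA for collagen III. Both increases and decreases scored relative to DMSO.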

[7] = read-out: Epidermal growth factor receptor (EGFR), EGFR (gene 1956); test: BSK_hDFCGF_EGFR: BioMAP Diversity Plus: hDFCGF Assay for Epidermal growth factor receptor (EGFR) Biomarker Activity (AID 2283057); conditions: primary human foreskin fibroblasts; actives raise or lower the signal
How it was run: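 ELISA readout of EGFR on human dermal fibroblasts (primary foreskin cells), 24 h post-dosing; bidirectional curve fit vs DMSO baseline, gain or loss of signal scored.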

[8] = read-out: Interleukin-8 (IL8), CXCL8 (gene 3576); test: BSK_hDFCGF_IL8: BioMAP Diversity Plus: hDFCGF Assay for Interleukin-8 (IL8) Biomarker Activity (AID 2283058); conditions: primary human foreskin fibroblasts; actives raise or lower the signal
How it was run: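 IL-8 levels from compound-treated primary human fibroblasts were read by ELISA at 24 h, with DMSO serving as baseline for bidirectional fitting.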

[9] = BSK_hDFCGF_Proliferation: Cell Proliferation Assessment in the BioMAP Diversity Plus: hDFCGF Assay (AID 2283059); conditions: primary human foreskin fibroblasts;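 note: curves fitted for both rise and fall of signal versus DMSO baseline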
How it was run: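 Sub-confluent human foreskin fibroblast cultures receive test chemical […]. Relative cell number is quantified by sulforhodamine B staining (0.1%, after 10% TCA fixation) at 560 nm, with bidirectional fitting referenced to DMSO.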

[10] = read-out: Macrophage colony-stimulating factor (MCSF), CSF1 (gene 1435); test: BSK_hDFCGF_MCSF: BioMAP Diversity Plus: hDFCGF Assay for Macrophage colony-stimulating factor (MCSF) Biomarker Activity (AID 2283060); conditions: primary human foreskin fibroblasts; actives raise or lower the signal
How it was run: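 M-CSF levels, determined by ELISA, are taken at 24 h after dosing human skin fibroblasts. Responses in either direction are fitted with DMSO serving as the baseline.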

Measured: AC50

O=[N+]([O-])c1ccc2c3c(cccc13)CC2
active: [9] 27.7 µM | [10] 10.6 µM
inactive: all other assays above

COP(=S)(OC)Oc1ccc(Sc2ccc(OP(=S)(OC)OC)cc2)cc1
active: [1] 12.6 µM | [9] 20 µM
inactive: all other assays above

C=C(C)C(=O)[O][Sn]([CH2]CCC)([CH2]CCC)[CH2]CCC
inactive: [7]
active: [1] 1.54 µM | [2] 1.15 µM | [3] 0.148 µM | [4] 0.391 µM | [5] 0.148 µM | [6] 0.374 µM | [8] 0.148 µM | [9] 0.15 µM | [10] 0.148 µM

C[C@]12CCC(=O)C[C@@H]1CC[C@@H]1[C@@H]2CC[C@]2(C)[C@@H](O)CC[C@@H]12
inactive: all assays above

CCC(=O)C(CC(C)N(C)C)(c1ccccc1)c1ccccc1 (stereo not drawn)
inactive: all assays above

COP(=S)(OC)Oc1cc(Cl)c(Cl)cc1Cl
active: [5] 16.5 µM | [6] 20 µM
not listed: [10]
inactive: all other assays above

CCCCC(CC)CO[N+](=O)[O-] (stereo not drawn)
active: [4] 3.05 µM | [5] 34.1 µM
inactive: all other assays above

Oc1c(I)cc(I)cc1I
active: [4] 0.191 µM | [6] 4.24 µM | [9] 8.03 µM
inactive: all other assays above

COC(=O)Cc1ccccc1
inactive: all assays above

NC(=O)O
inactive: all assays above

CC(=O)C(Cl)C(=O)N(C)C (stereo not drawn)
active: [2] 7.43 µM | [5] 12 µM | [6] 13.8 µM | [9] 26 µM
not listed: [10]
inactive: all other assays above

ClC(Cl)=C(Cl)C(Cl)=C(Cl)Cl
active: [1] 0.0235 µM | [5] 20 µM | [6] 20 µM | [9] 29.4 µM
inactive: all other assays above

CCCCCCCCc1ccc(O)cc1
inactive: [7]
active: [1] 34.6 µM | [2] 28.7 µM | [3] 25.8 µM | [4] 39.1 µM | [5] 33.9 µM | [6] 20.1 µM | [8] 36 µM | [9] 7.67 µM | [10] 32.9 µM

CCOC(=O)/C=C(C)/C=C/C[C@@H](C)CCCC(C)C
inactive: [7] | [8]
active: [1] 35.8 µM | [2] 20 µM | [3] 31.4 µM | [4] 30.9 µM | [5] 20 µM | [6] 8.64 µM | [9] 9.55 µM | [10] 20 µM

CCOP(=S)(OCC)SCSP(=S)(OCC)OCC
active: [3] 13.9 µM | [6] 10 µM | [9] 31.6 µM
inactive: all other assays above

CCCCCCCCC(=O)NCc1ccc(O)c(OC)c1
active: [4] 20 µM | [6] 25.6 µM
inactive: all other assays above

O=C(O)C(F)(F)C(F)(F)C(F)(F)C(F)(F)C(F)(F)C(F)(F)C(F)(F)C(F)(F)C(F)(F)C(F)(F)F
inactive: [1] | [2] | [4] | [5] | [7]
active: [1] 0.141 µM | [3] 6.56 µM and 4.76 µM and 4.7 µM | [6] 17.1 µM and 5.73 µM and 3.66 µM | [7] 835 nM and 906 nM | [8] 13.1 µM and 6.18 µM and 6.3 µM | [9] 4.01 µM and 2.28 µM and 2.17 µM | [10] 10.8 µM and 5.03 µM and 4.97 µM

OCc1ccco1
active: [9] 29.6 µM
inactive: all other assays above

BrCCBr
inactive: all assays above

CC(C)(OO)c1ccccc1
inactive: [1] | [2] | [4] | [5]
active: [3] 32.7 µM | [6] 20 µM | [7] 35.8 µM | [8] 38.1 µM | [9] 6.71 µM | [10] 28.9 µM

COC[C@H](C)N(C(=O)CCl)c1c(C)csc1C
inactive: all assays above

CCOP(=S)(OCC)Oc1ccc(S(C)=O)cc1 (stereo not drawn)
inactive: all assays above

COP(=S)(OC)Oc1c(Cl)cc(C)cc1Cl
active: [2] 5.88 µM | [6] 13.2 µM
inactive: all other assays above

CC12CC1(C)C(=O)N(c1cc(Cl)cc(Cl)c1)C2=O (stereo not drawn)
inactive: all assays above

Oc1ccc(-c2ccccc2)cc1
active: [2] 20 µM
inactive: all other assays above

Nc1ccc(-c2ccc(N)c(Cl)c2)cc1Cl
active: [2] 11.6 µM | [9] 0.922 µM
inactive: all other assays above

Nc1ncc([N+](=O)[O-])s1
inactive: all assays above

CCOP(=S)(OCC)SCCS(=O)(=O)CC
inactive: all assays above

CC1(C)Cc2cccc(O)c2O1
inactive: all assays above

ClC1(Cl)C2(Cl)C3(Cl)C4(Cl)C(Cl)(Cl)C5(Cl)C3(Cl)C1(Cl)C5(Cl)C24Cl (stereo not drawn)
active: [9] 0.572 µM
inactive: all other assays above

O=C(O)CCC(F)(C(F)(F)F)C(F)(F)F
active: [3] 1.93 µM | [5] 0.25 µM | [10] 5.95 µM
inactive: [1] | [2] | [3] | [4] | [5] | [6] | [7] | [8] | [9] | [10]

Cc1ccccc1N
inactive: all assays above

COc1cc(OC)nc(NC(=O)NS(=O)(=O)c2ncccc2C(=O)N(C)C)n1
inactive: all assays above
